Measurements: PubChem BioAssay (NCI)
About 83,000 compounds went through this panel and 20% of them were active in at least one assay; those are over-represented in the sample as a whole.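 Percent growth is the endpoint: 0 to 100 indicates growth inhibition (40 means 60% inhibition), 0 means no net growth, and negative values indicate cell death.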 A number with no mark means an inactive call. The source made the active and inactive calls. The calls were made as follows: active = growth percent below 10; inactive = the rest.

These compounds were tested on RXF 393 renal (assay: NCI-60 one-dose screen, 48 h (100 = growth as untreated, 0 = no growth, -100 = all killed)). Settings: 10 µM unless noted.
`CN(C(=O)CN1C(=O)/C(=C/c2ccco2)SC1=S)C1CCS(=O)(=O)C1` (stereo unspecified) gave a growth of 108%.
In the case of `O=C(c1ccc(Cl)cc1)C1[C@H](c2ccccc2Cl)[C@@H](c2ccccc2)NC12C(=O)Nc1ccccc12` (stereo partly specified), the growth is reported as -80.8% (active).
For `Cc1ccc(Nc2nnc(-c3c[nH]c4ccccc34)o2)c(C)c1`, the growth was -11.9% (active).
Work on `Cc1ccccc1NC(=O)c1cccc(NC(=O)CCl)c1` yielded a growth of 49.7%.
`Clc1ccc(CNc2nc(SCCN3CCOCC3)nc3c2cnn3CC(Cl)c2ccc(Br)cc2)cc1` (stereo unspecified) gave a growth of 51.1%.
In the case of `CCc1ccc(SC2c3cc(OC)ccc3Oc3nc(N)c(C#N)c(N)c32)cc1` (stereo unspecified), the growth is reported as -61.8% (active).
In the case of `O=C(N/N=C/c1ccc(B(O)O)s1)c1[nH]c2ccc(Br)cc2c1-c1ccccc1`, the growth is reported as -94.3% (active).
For `CCN1C(=O)N(CC)C2NNC(Sc3c(C(=O)O)c4ccccc4n(CC(C)C)c3=O)=NC21` (stereo unspecified), the growth was 81.8%.
With `COc1ccc(/C=C/c2nc3ccccc3c(=O)n2CC(=O)Nc2ccccc2)cc1` the growth was -54.7% (active).
For `COc1ccc2[nH]c(=O)c(CSc3ccccc3Nc3nccc(-c4ccc5c(c4)OCO5)n3)cc2c1`, the growth was 79.7%.
`Cc1ccc(Cl)cc1NC(=O)N/C(N)=N/c1nc2ccccc2s1` was tested, and the growth was -28.5% (active).
`COc1ccc(OC)c(Cn2cc(C#N)c(N)c2C(=O)c2ccc(Br)cc2)c1` was tested, and the growth was 41.8%.
Compound `Cc1ccc(-c2cc(-c3ccccc3)[nH]c(=O)c2C#N)cc1` has a growth of 101%.
For `Cc1ccc(C(C(=O)NC2CCCCC2)N(Cc2ccccc2Cl)C(=O)c2ccc(CN3CCOCC3)o2)o1` (stereo unspecified), the growth was 93.4%.
In the case of `CN(C)c1ccc(/C=C/c2n(Cc3ccc4ccccc4c3)c3ccccc3[n+]2Cc2ccc3ccccc3c2)cc1`, the growth is reported as -74.4% (active).
Work on `Cc1nn(-c2ccccc2)c2nc(C)n(CC(=O)N/N=C/c3ccccc3O)c(=O)c12` yielded a growth of 25.9%.
`CC1=C(C)C(=O)C(N2CCSCC2)=CC1=O` showed a growth of 98.5%.
`NC(=O)c1ccc(-c2ccc3ncnc(N4CCc5cc(F)c(Cl)cc54)c3c2)cn1` showed a growth of 40.9%.
With `Cn1ncc2c(N)nc(Oc3ccccc3-c3ccccc3)nc21` the growth was 25%.
In the case of `C=CC[n+]1cccc2c3ccccc3ccc21`, the growth is reported as 69.7%.
`COc1ccc2nc(NC(=O)c3ccc(N(C)C)cc3)sc2c1` gave a growth of 110%.
With `O=C(N/N=C/c1ccoc1)c1[nH]c2ccc(Br)cc2c1-c1ccccc1` the growth was -86.3% (active).
`O=C(Nc1ccc(-c2ccc3c(c2)NC(=O)/C3=C\c2ccc[nH]2)cc1)Nc1ccc(Cl)c(C(F)(F)F)c1` showed a growth of 42.3%.
`CN1C(=O)/C(=C/c2ccco2)S/C1=N/c1nccs1` was tested, and the growth was 111%.
In the case of `COc1cccc2nc(Nc3cccc(NC(=O)c4ccc(CN5CCN(C)CC5)c(C(F)(F)F)c4)c3)ccc12`, the growth is reported as -98.5% (active).
In the case of `Fc1cccc(CNc2nc(SCCN3CCOCC3)nc3c2cnn3CC(Cl)c2ccc(Br)cc2)c1` (stereo unspecified), the growth is reported as 29.5%.
`CCCCNc1ccc2c3c(cccc13)C(=O)N(c1cccc(-c3nn(-c4ccccc4)cc3-c3nc4ccccc4s3)c1)C2=O` gave a growth of 98.5%.
In the case of `N/C(=N\c1nc2ccccc2s1)NC(=O)Nc1ccccc1[N+](=O)[O-]`, the growth is reported as 36.4%.
`Cc1ccc(C(=O)Nc2cc(-c3ccncc3)cc(C(F)(F)F)c2)cc1C#Cc1cnc2cccnn12` gave a growth of 28.8%.
In the case of `CCN1C(=O)N(CC)C2NNC(Sc3c(C(=O)O)c4ccccc4n(CCC(C)C)c3=O)=NC21` (stereo unspecified), the growth is reported as -1.23% (active).
Compound `CC1=C(C(=O)OCc2ccccc2)C(c2ccc(N(C)C)cc2)n2c(nc3ccccc32)N1` (stereo unspecified) has a growth of 74.6%.
In the case of `COc1cc(/C=C/C(=O)c2cnn(-c3cc(=O)[nH]c4ccc(Br)cc34)c2C)cc(OC)c1OC`, the growth is reported as -76.2% (active).
`S=C(Nc1ccc(OCc2nc3ccc(Cl)cc3[nH]2)cc1)NC1CCCCC1` was tested, and the growth was -52.3% (active).
`Nc1nn2c(-c3cc4cc(Br)ccc4oc3=O)ccnc2c1N=Nc1ccc(S(N)(=O)=O)cc1` was tested, and the growth was 87.1%.
In the case of `CCN(C(=O)CN1C(=O)/C(=C/c2ccco2)SC1=S)C1CCS(=O)(=O)C1` (stereo unspecified), the growth is reported as 109%.
`Cn1cc(Nc2ncnc(-c3ccc(N4CCCC4)c(C#N)c3)n2)cn1` was tested, and the growth was 50.8%.
Work on `O=C1Nc2ccccc2/C1=C\c1ccc(OCC(=O)c2ccc(Br)cc2)cc1` yielded a growth of 67.6%.
In the case of `COc1cc(CNC(=O)C[C@H](C)CCC=C(C)C)ccc1OCc1cn(-c2ccc(Br)cc2)nn1`, the growth is reported as 61.8%.

What follows are compounds tested on SF-268 CNS in the same assay as above. Settings: 10 µM unless noted.
`CN(C(=O)CN1C(=O)/C(=C/c2ccco2)SC1=S)C1CCS(=O)(=O)C1` (stereo unspecified) was tested, and the growth was 93.9%.
In the case of `O=C(c1ccc(Cl)cc1)C1[C@H](c2ccccc2Cl)[C@@H](c2ccccc2)NC12C(=O)Nc1ccccc12` (stereo partly specified), the growth is reported as 2.93% (active).
For `Cc1ccc(Nc2nnc(-c3c[nH]c4ccccc34)o2)c(C)c1`, the growth was 32.5%.
Work on `Cc1ccccc1NC(=O)c1cccc(NC(=O)CCl)c1` yielded a growth of 60.1%.
Compound `Clc1ccc(CNc2nc(SCCN3CCOCC3)nc3c2cnn3CC(Cl)c2ccc(Br)cc2)cc1` (stereo unspecified) has a growth of 49.3%.
With `CCc1ccc(SC2c3cc(OC)ccc3Oc3nc(N)c(C#N)c(N)c32)cc1` (stereo unspecified) the growth was -4.75% (active).
For `O=C(N/N=C/c1ccc(B(O)O)s1)c1[nH]c2ccc(Br)cc2c1-c1ccccc1`, the growth was -37.2% (active).
In the case of `CCN1C(=O)N(CC)C2NNC(Sc3c(C(=O)O)c4ccccc4n(CC(C)C)c3=O)=NC21` (stereo unspecified), the growth is reported as 55.7%.
With `COc1ccc(/C=C/c2nc3ccccc3c(=O)n2CC(=O)Nc2ccccc2)cc1` the growth was 54.5%.
Compound `COc1ccc2[nH]c(=O)c(CSc3ccccc3Nc3nccc(-c4ccc5c(c4)OCO5)n3)cc2c1` has a growth of 73.4%.
With `Cc1ccc(Cl)cc1NC(=O)N/C(N)=N/c1nc2ccccc2s1` the growth was 15.4%.
`COc1ccc(OC)c(Cn2cc(C#N)c(N)c2C(=O)c2ccc(Br)cc2)c1` gave a growth of 68.5%.
Compound `Cc1ccc(-c2cc(-c3ccccc3)[nH]c(=O)c2C#N)cc1` has a growth of 92.9%.
`Cc1ccc(C(C(=O)NC2CCCCC2)N(Cc2ccccc2Cl)C(=O)c2ccc(CN3CCOCC3)o2)o1` (stereo unspecified) was tested, and the growth was 83.5%.
In the case of `CN(C)c1ccc(/C=C/c2n(Cc3ccc4ccccc4c3)c3ccccc3[n+]2Cc2ccc3ccccc3c2)cc1`, the growth is reported as -59.1% (active).
Compound `Cc1nn(-c2ccccc2)c2nc(C)n(CC(=O)N/N=C/c3ccccc3O)c(=O)c12` has a growth of 47.6%.
For `CC1=C(C)C(=O)C(N2CCSCC2)=CC1=O`, the growth was 102%.
`NC(=O)c1ccc(-c2ccc3ncnc(N4CCc5cc(F)c(Cl)cc54)c3c2)cn1` gave a growth of 95.6%.
With `Cn1ncc2c(N)nc(Oc3ccccc3-c3ccccc3)nc21` the growth was 55.6%.
`C=CC[n+]1cccc2c3ccccc3ccc21` was tested, and the growth was 22.7%.
With `COc1ccc2nc(NC(=O)c3ccc(N(C)C)cc3)sc2c1` the growth was 90.2%.
With `O=C(N/N=C/c1ccoc1)c1[nH]c2ccc(Br)cc2c1-c1ccccc1` the growth was -56.8% (active).
Work on `O=C(Nc1ccc(-c2ccc3c(c2)NC(=O)/C3=C\c2ccc[nH]2)cc1)Nc1ccc(Cl)c(C(F)(F)F)c1` yielded a growth of 46.3%.
Work on `CN1C(=O)/C(=C/c2ccco2)S/C1=N/c1nccs1` yielded a growth of 107%.
`COc1cccc2nc(Nc3cccc(NC(=O)c4ccc(CN5CCN(C)CC5)c(C(F)(F)F)c4)c3)ccc12` was tested, and the growth was -54.4% (active).
Work on `Fc1cccc(CNc2nc(SCCN3CCOCC3)nc3c2cnn3CC(Cl)c2ccc(Br)cc2)c1` (stereo unspecified) yielded a growth of 35%.
Compound `CCCCNc1ccc2c3c(cccc13)C(=O)N(c1cccc(-c3nn(-c4ccccc4)cc3-c3nc4ccccc4s3)c1)C2=O` has a growth of 109%.
For `N/C(=N\c1nc2ccccc2s1)NC(=O)Nc1ccccc1[N+](=O)[O-]`, the growth was 23%.
`Cc1ccc(C(=O)Nc2cc(-c3ccncc3)cc(C(F)(F)F)c2)cc1C#Cc1cnc2cccnn12` was tested, and the growth was 79.4%.
In the case of `CCN1C(=O)N(CC)C2NNC(Sc3c(C(=O)O)c4ccccc4n(CCC(C)C)c3=O)=NC21` (stereo unspecified), the growth is reported as 49.3%.
With `CC1=C(C(=O)OCc2ccccc2)C(c2ccc(N(C)C)cc2)n2c(nc3ccccc32)N1` (stereo unspecified) the growth was 81.7%.
For `COc1cc(/C=C/C(=O)c2cnn(-c3cc(=O)[nH]c4ccc(Br)cc34)c2C)cc(OC)c1OC`, the growth was -16.4% (active).
For `S=C(Nc1ccc(OCc2nc3ccc(Cl)cc3[nH]2)cc1)NC1CCCCC1`, the growth was 5.6% (active).
For `Nc1nn2c(-c3cc4cc(Br)ccc4oc3=O)ccnc2c1N=Nc1ccc(S(N)(=O)=O)cc1`, the growth was 78.5%.
In the case of `CCN(C(=O)CN1C(=O)/C(=C/c2ccco2)SC1=S)C1CCS(=O)(=O)C1` (stereo unspecified), the growth is reported as 95.4%.
With `Cn1cc(Nc2ncnc(-c3ccc(N4CCCC4)c(C#N)c3)n2)cn1` the growth was 71.9%.
`O=C1Nc2ccccc2/C1=C\c1ccc(OCC(=O)c2ccc(Br)cc2)cc1` gave a growth of 86.9%.
With `COc1cc(CNC(=O)C[C@H](C)CCC=C(C)C)ccc1OCc1cn(-c2ccc(Br)cc2)nn1` the growth was 71.7%.
